Results from PubChem BioAssay AID602282 (Johns Hopkins Ion Channel Center, 2012).
The whole screen tested about 1,100 compounds, of which about 1,000 (91%) were called active.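 Rule for the calls: active = inhibition above 3 SD of the buffer control wells (cut at about 41% in these data); inactive = the rest.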 The set was probably picked from earlier hits. The list is a sample of the results.

assay: inhibition of M3R-evoked calcium signal on retest – cell-based, HEK293 M3R/RGS4 inducible, calcium flux, duplicate, RGS4 activator project, confirmation (AID 602282); conditions: carbachol calcium flux Fluo4, at 10 µM, hits give high values;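 note: signal is the integrated peak-minus-minimum Fluo4 fluorescence over baseline ratio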

inhibition, inactive:
Cc1ccc(N2C(=O)CC(Nc3cccc4ccccc34)C2=O)cc1 (stereo not given) 0% [the number is a placeholder, only the call stands], CCOc1ccc(C(CC(=O)O)NC(=O)COc2ccccc2)cc1 (stereo not given) 0% [the number is a placeholder, only the call stands], CCc1ccccc1NC(=O)[C@@H]1CCC(=O)N1C1OC(=O)c2c1ccc(OC)c2OC (stereo not given in full) 0% [the number is a placeholder, only the call stands], Cc1ccc(OCCCCN2CCCCC2)c(Br)c1 0% [the number is a placeholder, only the call stands], CCOC(=O)c1c(NC(=O)NC(C)(C)C)sc2c1CCN(C)C2 0% [the number is a placeholder, only the call stands]

inhibition, active:
COc1ccc(CN2CCCC(C(=O)c3ccc(Cl)cc3)C2)cc1Cn1cncn1 (stereo not given) 93%, O=S(=O)(c1ccc(Br)cc1)n1ccc2ccccc21 80.5%, COc1cccc(-c2cc3nc4c(c(N5CCC6(CC5)OCCO6)n3n2)CCCC4)c1 56.5%, CCc1c(C)sc(NC(=O)c2ccc(Br)o2)c1C(=O)OC 69.5%, COc1ccccc1C(CNC(=O)c1cccc(NS(=O)(=O)c2ccc(Br)cc2)c1)N(C)C (stereo not given) 85%, Cc1ccc(SCC(=O)c2cc(C)c(OC(=S)N(C)C)c(C)c2)cc1 88.5%, O=C(CN1CCCCCC1)Nc1ccc(S(=O)(=O)N2CCCCC2)cc1 65%, N=c1c2c3c(sc2nc2n1CCCCC2)CCCC3 87%, COc1ccc(C(=O)Nc2nc(-c3ccc(S(=O)(=O)N4CCOCC4)cc3)cs2)cc1 85.5%, C#CC(CCN1CCCCC1)(OC)c1ccccc1 (stereo not given) 93%, CCC1CCCCN1CCCNC(=O)c1cc2c(Cl)nc3ccccc3c2s1 (stereo not given) 93.5%, Cc1ccc(C)c(N2CCN(C(=O)CCCCCn3c(=S)[nH]c4ccc(N5CCOCC5)cc4c3=O)CC2)c1 92%, Cc1oc2c(F)c(F)c(F)c(F)c2c1S(=O)(=O)Nc1cccc(C(F)(F)F)c1 92%, CCCN(CCc1ccccc1)C1CCc2c(O)cccc2C1 (stereo not given) 78%, OCCC1CN(Cc2ccc3nsnc3c2)CCN1C1CCCC1 (stereo not given) 82.5%, CCCCCC(O)(CCN1CCCCC1)c1ccccc1 (stereo not given) 93%, COc1ccc(C(=O)NC2CCCc3c2cnn3-c2cccc(C)c2C)c(OC)n1 (stereo not given) 91%, CCOC(=O)C1=C(NC(=S)NC(=O)c2ccccc2)c2ccccc2CC1(C)C 92%, COc1cc(/C=C(\C#N)c2nc3ccccc3[nH]2)ccc1O 80.5%, CN(C)CCOc1ccc(Cl)cc1C(C)(C)C 81.5%, O=C(c1cccs1)C1C(c2ccc(Br)cc2)NC(=S)NC1(O)C(F)(F)F (stereo not given) 93.5%, CN1CCN(C(=O)N2c3ccccc3CCc3ccccc32)CC1 90.5%, CC(C)C(c1nnnn1CCc1ccccc1)N1CCN(C(=O)c2ccco2)CC1 (stereo not given) 87.5%, Cc1cccc(-c2nc(Nc3ccc(O)cc3)c3ccccc3n2)c1 80%, COc1ccc(CN(C)C(=O)c2cc(-c3ccc(C)cc3C)nc3ccccc23)c(OC)c1OC 90%, COC(=O)c1ccc(CN2CCC(CO)(Cc3ccc(OC)cc3)CC2)cc1 92%, CN(C)c1ccc(/C=C2\NC(=S)N(Cc3ccccc3)C2=O)cc1 79.5%, Cc1cccc(-c2nc3ccc(C(=O)NCCN4CCN(C)CC4)cc3nc2-c2cccc(C)c2)c1 93.5%, Oc1ccccc1N1CCN(c2ncnc3sc(-c4ccccc4)cc23)CC1 87.5%, COc1ccc(/C=C(\C#N)c2c[nH]c3ccccc23)cc1 85%, Cc1nc(N2CCN(c3ccccn3)CC2)c2c(C)c(C(=O)Nc3ccc(F)cc3)sc2n1 91%, O=C(Cn1c(N2CCN(C/C=C/c3ccccc3)CC2)nc2ccccc21)c1ccccc1 91.5%, COc1ccc(-c2cc(C(=O)N(C)Cc3ccccc3)c3ccccc3n2)cc1 88.5%, CN(C)S(=O)(=O)N1CCC(Oc2cccc(C(=O)NCCCC3CCCC3)c2)CC1 78.5%, Cc1ccccc1C(OCCN(C)C)C1CCCCC1 (stereo not given) 91%, Cc1nn(C)cc1N1C(=O)c2cccc3c(N)ccc(c23)C1=O 97.5%, Cc1cc2oc3ccc(NCCC4CCCN4C)cc3c(=O)c2cc1C (stereo not given) 91%, Cc1ccnc(SCCn2c(N(C)Cc3ccccc3)nc3c2c(=O)n(C)c(=O)n3C)n1 62%, Cc1ccc(OS(=O)(=O)c2ccc(-c3csc(C)n3)s2)c(C)c1 82%, Cc1ccc(C)c(N2CCN(C(=O)CCCn3c(=O)c4cccn4c4cccnc43)CC2)c1 85.5%, S=c1[nH]nc(-c2ccc(Cl)cc2)n1CC1CCCO1 (stereo not given) 59%, OC(CN=c1sc2ccccc2n1CC(O)COc1ccccc1)COc1ccccc1 (stereo not given) 91.5%, CCC1C=C(c2ccccc2)C=CN=C1N(CC)CC (stereo not given) 84%, COc1cccc(/C=N/Nc2cc(C)nc(-c3ccccc3O)n2)c1O 93.5%, COc1cccc(CNC(=O)CCC2CCCN(Cc3ccc(OC(F)F)cc3)C2)c1 (stereo not given) 74%
